Reference: PubChem BioAssay (Tox21)
Inconclusive results are not listed. Activity calls are given as the source filed them. Calls come from the whole dose curve; as a rule, active = well fitted curve in the direction sought with a large enough effect in the repeat runs; inconclusive = weak or mixed curves; inactive = no such curve, though single readings can be large; an effect the other way counts as inactive or inconclusive.

What was measured:
[1] = A CellTox Green Cytotoxicity Assay to monitor cytotoxicity in HepG2 cells - 0 hour (AID 1224882); note: nearly all actives have a fitted effect of over 35% in size
Summary of the method: (§1)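 Real-time cytotoxicity: fluorescence of a cell-impermeant cyanine dye binding DNA of dead HepG2 cells, measured repeatedly (0–40 h) during compound exposure at 37 C. Cells seeded 600/well with reagent, dosed after 5 h.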

[2] = A CellTox Green Cytotoxicity Assay to monitor cytotoxicity in HepG2 cells - 32 hour (AID 1224883); note: nearly all actives have a fitted effect of over 50% in size
Summary of the method: as §1

[3] = A CellTox Green Cytotoxicity Assay to monitor cytotoxicity in HEK293 cells - 8 hour (AID 1224884); note: nearly all actives have a fitted effect of over 35% in size
Summary of the method: (§2)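 Fluorescence from a DNA-binding dye excluded by viable cells was measured repeatedly in the same HEK293 wells (600 cells/well) during continuous compound exposure at 37 C. Each assay gives one read point: 0, 8, 16, 24, 32 or 40 h.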

[4] = qHTS RealTime-Glo MT Cell Viability Assay in HepG2 cells - 16 hour (AID 1224885); note: nearly all actives have a fitted effect of over 50% in size
Summary of the method: (§3)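 Cell number in HepG2 cultures estimated from NanoLuc luminescence generated by metabolic reduction of a prosubstrate by living cells. The homogeneous, nonlytic format allowed repeated reads at 0, 8, 16, 24, 32 and 40 h of compound exposure.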

[5] = qHTS RealTime-Glo MT Cell Viability Assay in HEK293 cells - 24 hour (AID 1224886); note: top concentration of the series differs between compounds; nearly all actives have a fitted effect of over 50% in size
Summary of the method: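 Homogeneous bioluminescent viability format in HEK293 cells (600 cells/well). Following 5 h at 37 C/5% CO2, 23 nL compound was pintooled; the signal was measured repeatedly during 40 h incubation.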

[6] = qHTS RealTime-Glo MT Cell Viability Assay in HEK293 cells - 8 hour (AID 1224887); note: top concentration of the series differs between compounds; nearly all actives have a fitted effect of over 50% in size
Summary of the method: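 Luminescence, which tracks viable cell number through reduction of the prosubstrate to a NanoLuc substrate, was read over continuous 37 C culture. Cells (600/well) were premixed with reagent and rested 5 h before 23 nL of compound in DMSO was pinned.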

[7] = A CellTox Green Cytotoxicity Assay to monitor cytotoxicity in HEK293 cells - 16 hour (AID 1224888); note: nearly all actives have a fitted effect of over 35% in size
Summary of the method: as §2

[8] = qHTS RealTime-Glo MT Cell Viability Assay in HepG2 cells - 0 hour (AID 1224889); note: nearly all actives have a fitted effect of over 50% in size
Summary of the method: as §3

[9] = A CellTox Green Cytotoxicity Assay to monitor cytotoxicity in HepG2 cells - 8 hour (AID 1224890); note: nearly all actives have a fitted effect of over 45% in size
Summary of the method: as §1

[10] = qHTS assay to identify small molecule antagonists of the estrogen receptor alpha (ER-alpha) signaling pathway using the BG1 cell line in the presence of 0.1 nM 17-beta-estradiol - cell viability counter screen (AID 1259241); note: nearly all actives have a fitted effect of over 40% in size
Summary of the method: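 Following 5 days in phenol red-free medium with charcoal-stripped serum, VM7Luc4E2 cells received test compounds alongside 0.1 nM 17beta-estradiol (final) at 37C for 22 hr. Live cells were then quantified via protease-substrate fluorescence.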

Measured: Potency

O=NN1CCCCC1
inactive: all assays above

O=C(O)c1ccc2[nH]cc(CCCCN3CC=C(c4ccccc4)CC3)c2c1
inactive: all assays above

CCOP(=S)(Oc1cnc(C(C)(C)C)nc1)OC(C)C (centres undefined)
inactive: all assays above

CNC(=O)N(C)c1nc2ccccc2s1
inactive: all assays above

O=C1OC(c2ccc(O)c(S(=O)(=O)O)c2)(c2ccc(O)c(S(=O)(=O)O)c2)c2c(Br)c(Br)c(Br)c(Br)c21
inactive: all assays above

CCCSP(=S)(OCC)Oc1ccc(Cl)cc1Cl (centres undefined)
not listed: [10]
inactive: all other assays above

OC(c1ccc(F)cc1)(c1cncnc1)c1ccccc1Cl (centres undefined)
inactive: all assays above

CC(C)CP(=S)(S)CC(C)C
inactive: all assays above

CSc1ccc(C(=O)C(C)(C)N2CCOCC2)cc1
inactive: all assays above

O=C(O)c1cccc(Cl)c1
inactive: all assays above

CN(C)CCc1ccc(O)cc1
inactive: all assays above

COc1cc(C[C@@H](C)N)c(OC)cc1C
inactive: all assays above

Oc1c(Cl)cccc1Cl
inactive: all assays above

Cc1nnc2n1-c1sc(CCC(=O)N3CCOCC3)cc1C(c1ccccc1Cl)=NC2
inactive: all assays above

CNCC(=O)c1ccc(O)c(O)c1
inactive: all assays above

O=[N+]([O-])c1cccc2cccnc12
inactive: all assays above

OC(Cn1cncn1)(c1ccc(F)cc1)c1ccccc1F (centres undefined)
inactive: all assays above

CCOP(=S)(OCC)Oc1ncn(-c2ccccc2)n1
inactive: all assays above

CC1CN1P(=O)(N1CC1C)N1CC1C (centres undefined)
inactive: all assays above

O=C(O)C(Br)CBr (centres undefined)
inactive: all assays above

C[C@@H]1CN(C2CCC(C#N)(c3ccc(F)cc3)CC2)CC[C@]1(C(=O)O)c1ccccc1 (some centres undefined)
inactive: all assays above

ClCCCN1CCN(c2cccc(Cl)c2)CC1
inactive: all assays above

COP(N)(=S)Oc1ccccc1C(=O)OC(C)C (centres undefined)
inactive: all assays above
